For experiment [1], the target named is Steroid hormone receptor ERR1 (Homo sapiens) (UniProt P11474). The experiment in a line: ATG_ERRa_TRANS: Attagene TRANS-FACTORIAL HepG2 Assay for human Estrogen-Related Receptor alpha (ERRa) (AID 2282971). The note with it: HepG2 Attagene TRANS reporter, ERRa transactivation. In outline: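 Signal gain relative to DMSO for an ERRa-Gal4 chimeric receptor, read as reporter mRNA by RT-PCR/capillary electrophoresis. Human HepG2 liver cells, transient multiplex reporter transfection, 24 h chemical exposure.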
Steroid hormone receptor ERR1 (Homo sapiens), sequence (P11474 whole entry, looked up, the tested form may be a part): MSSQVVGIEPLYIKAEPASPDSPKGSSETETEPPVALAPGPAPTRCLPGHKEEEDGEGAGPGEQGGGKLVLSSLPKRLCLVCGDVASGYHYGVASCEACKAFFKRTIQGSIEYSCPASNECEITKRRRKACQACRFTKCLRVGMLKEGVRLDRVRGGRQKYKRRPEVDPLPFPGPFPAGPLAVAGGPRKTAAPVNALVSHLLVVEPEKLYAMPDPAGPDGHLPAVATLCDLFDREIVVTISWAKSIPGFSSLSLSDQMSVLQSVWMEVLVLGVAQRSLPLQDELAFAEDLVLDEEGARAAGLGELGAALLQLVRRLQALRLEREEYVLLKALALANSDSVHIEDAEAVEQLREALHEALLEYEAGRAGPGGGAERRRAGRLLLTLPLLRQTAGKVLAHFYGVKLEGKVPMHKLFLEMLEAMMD

Experiment [2] has as its target Estrogen-related receptor gamma (Homo sapiens) (UniProt P62508). The experiment in a line: ATG_ERRg_TRANS: Attagene TRANS-FACTORIAL HepG2 Assay for human Estrogen-Related Receptor gamma (ERRg) (AID 2282977).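 Further: hits increase reporter signal over DMSO so potencies reflect activators.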 The note with it: HepG2 Attagene TRANS reporter, ERRg transactivation. The procedure, abridged: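 Readout: fluorescent reporter-mRNA fragments resolved by capillary electrophoresis after RT-PCR and HpaI cut. Cells: transiently transfected HepG2 carrying GAL4-UAS reporters driven by exogenous NR-Gal4 chimeras, dosed 24 h. Activity fitted upward relative to DMSO baseline.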

Read-out in experiment [3]: Pselectin, SELP (gene 6403)
Description: BSK_4H_Pselectin: BioMAP Diversity Plus: 4H Assay for Pselectin Biomarker Activity (AID 2283026; active means hit-call score of the fitted dose curve at least 0.9, where 1 is the maximum; inactive means score below 0.9). The settings on record: primary human endothelial cells (HUVEC); actives raise or lower the signal. In outline: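 HUVEC, 24 h chemical exposure; P-selectin read by ELISA. Bidirectional curve fit vs DMSO baseline; gain or loss of signal scored.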

Read-out in experiment [4]: serum amyloid A (SAA), SAA1 (gene 6288)
The experiment in a line: BSK_CASM3C_SAA: BioMAP Diversity Plus: CASM3C Assay for serum amyloid A (SAA) Biomarker Activity (AID 2283049; active means hit-call score of the fitted dose curve at least 0.9, where 1 is the maximum; inactive means score below 0.9;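 further: SAA protein level quantified by ELISA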). The note with it: primary human coronary artery smooth muscle cells; actives raise or lower the signal.

Read-out in experiment [5]: Interferon-gamma inducible Protein 10 (IP10), CXCL10 (gene 3627)
Description: BSK_hDFCGF_IP10: BioMAP Diversity Plus: hDFCGF Assay for Interferon-gamma inducible Protein 10 (IP10) Biomarker Activity (AID 2283053; active means hit-call score of the fitted dose curve at least 0.9, where 1 is the maximum; inactive means score below 0.9). The settings on record: primary human foreskin fibroblasts; actives raise or lower the signal. The procedure, abridged:
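ELISA read-out of IP-10 (CXCL10) from primary human skin fibroblasts, 24 h after compound addition. Gain or loss of signal versus DMSO baseline, bidirectional curve fitting.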

Read-out in experiment [6]: Vascular cell adhesion molecule 1 (VCAM1), VCAM1 (gene 7412)
Description: BSK_CASM3C_VCAM1: BioMAP Diversity Plus: CASM3C Assay for Vascular cell adhesion molecule 1 (VCAM1) Biomarker Activity (AID 2283055; active means hit-call score of the fitted dose curve at least 0.9, where 1 is the maximum; inactive means score below 0.9;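 further: VCAM-1 protein level quantified by ELISA on the cells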). The note with it: primary human coronary artery smooth muscle cells; actives raise or lower the signal.

Read-out in experiment [7]: Macrophage colony-stimulating factor (MCSF), CSF1 (gene 1435)
The experiment in a line: BSK_hDFCGF_MCSF: BioMAP Diversity Plus: hDFCGF Assay for Macrophage colony-stimulating factor (MCSF) Biomarker Activity (AID 2283060; active means hit-call score of the fitted dose curve at least 0.9, where 1 is the maximum; inactive means score below 0.9). The note with it: AC50: primary human foreskin fibroblasts, actives raise or lower the signal unless noted; outcome: primary human foreskin fibroblasts, actives raise or lower the signal unless noted. The procedure, abridged: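 fibroblasts (human foreskin, primary), 24 h post-dose; M-CSF by ELISA; bidirectional fit, DMSO = baseline.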

In experiment [8] the target is Oxysterols receptor LXR-beta (Homo sapiens) (UniProt P55055). Description: ATG_LXRb_TRANS: Attagene TRANS-FACTORIAL HepG2 Assay for human Liver X Receptor beta (LXRb) (AID 2282981). The note with it: HepG2 Attagene TRANS GAL4-LXRb reporter, mRNA. In outline:
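After 24 h of chemical treatment, transfected HepG2 cells yield total RNA; reporter cDNA is PCR-amplified, FAM-labelled, HpaI-cut and run on capillary electrophoresis. Signal reflects chimeric LXRb-Gal4 activity on GAL4-UAS reporters.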

Experiment [9] deals with human Retinoic Acid Receptor gamma (RARg), RARG (gene 5916) (UniProt P13631). Description: ATG_RARg_TRANS: Attagene TRANS-FACTORIAL HepG2 Assay for human Retinoic Acid Receptor gamma (RARg) (AID 2283009). The procedure, abridged:
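Readout: reporter transcript levels via RT-PCR, 6-FAM primer-extension labelling, HpaI digestion and capillary electrophoresis. Cells: HepG2 carrying transfected RARg-GAL4 chimera plus UAS reporter set. Dosing 24 h; DMSO negative control.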

Experiment [10] deals with Estrogen receptor beta (Homo sapiens) (UniProt Q92731). Description: OT_ER_ERbERb_0480: Odyssey Thera (OT) 8-hour HEK293T Protein-Complementation Assay for Estrogen Receptor-beta/-beta Homodimer (AID 2283357). The procedure, abridged: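 ER-beta LBD homodimer PCA stably expressed in HEK293T; 8 h compound exposure, then formaldehyde fixation and Draq5 staining. Gain in nuclear/cytoplasmic fluorescence intensity versus DMSO vehicle, read on laser scanning cytometer.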
Estrogen receptor beta (Homo sapiens), sequence (Q92731 whole entry, looked up, the tested form may be a part): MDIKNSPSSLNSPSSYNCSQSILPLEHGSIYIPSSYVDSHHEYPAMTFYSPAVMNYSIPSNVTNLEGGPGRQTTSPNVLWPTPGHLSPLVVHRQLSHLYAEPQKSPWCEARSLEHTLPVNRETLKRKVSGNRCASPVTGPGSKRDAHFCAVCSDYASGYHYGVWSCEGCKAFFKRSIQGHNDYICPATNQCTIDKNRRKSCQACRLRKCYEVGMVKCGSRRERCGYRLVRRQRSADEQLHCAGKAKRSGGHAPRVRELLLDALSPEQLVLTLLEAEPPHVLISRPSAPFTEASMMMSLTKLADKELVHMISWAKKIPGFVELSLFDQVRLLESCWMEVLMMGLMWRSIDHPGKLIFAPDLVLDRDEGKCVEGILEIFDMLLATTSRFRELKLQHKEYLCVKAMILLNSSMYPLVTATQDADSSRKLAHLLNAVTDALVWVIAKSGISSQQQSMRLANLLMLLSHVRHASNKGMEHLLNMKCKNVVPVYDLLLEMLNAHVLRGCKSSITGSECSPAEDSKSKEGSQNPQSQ

Experiment [11] has the same target. Description: OT_ER_ERbERb_1440: Odyssey Thera (OT) 24-hour HEK293T Protein-Complementation Assay for Estrogen Receptor-beta/-beta Homodimer (AID 2283380).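 Further: scored as signal increase over DMSO baseline for both agonists and antagonists.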 The procedure, abridged: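 Fluorescence increase, nuclear for agonists or whole-cell for antagonists, relative to DMSO vehicle, quantified by laser scanning cytometer after fixation and Draq5 staining. Readout from 24 h treatment of HEK293T cells carrying complementation-paired ER beta LBD (aa 310-547).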

For experiment [12], the target named is Retinoic acid receptor RXR-alpha (Homo sapiens) (UniProt P19793). The experiment in a line: OT_NURR1_NURR1RXRa_1440: Odyssey Thera (OT) 24-hour HEK293T Protein Complementation Assay for Nurr1/retinoid X receptor (RXR) (AID 2283386). In outline:
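Fluorescence PCA read-out; HEK293T; 24 h post-dose; bait/prey fused to reporter fragments; gain-of-signal fit vs DMSO negative control.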

A short description of experiment [13]: ACEA_AR_agonist_AUC_viability: ACEA Biosciences xCELLigence Real-Time Cell Analysis on Androgen Receptor Agonism for Viability (AID 2283775).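 On AC50: viability read 80 hours after compound addition.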 The procedure, abridged:
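Viability endpoint from xCELLigence impedance in 22Rv1 prostate cells at 80 h. Eight-point series, 100 uM maximum final.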

Experiment [14] in a line: CCTE_Harrill_HTTr_Viability_MCF7: CCTE's 6-hour Cell Viability Assessment for the High-Throughput Transcriptomics (HTTr) Platform, in MCF-7 cells cultured in DMEM + 10% fetal bovine serum, Harrill Lab (AID 2284010; active means hit-call score of the fitted dose curve at least 0.9, where 1 is the maximum; inactive means score below 0.9). In outline: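 PI exclusion, high-content imaging; 8-pt dilution series, 6 h exposure; bidirectional fit vs DMSO (neg. ctrl/baseline); gain of signal = loss of membrane integrity.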

A short description of experiment [15]: CCTE_Harrill_HTTr_Apoptosis_MCF7: CCTE's 6-hour Apoptosis Assessment for the High-Throughput Transcriptomics (HTTr) Platform, in MCF-7 cells cultured in DMEM + 10% fetal bovine serum, Harrill Lab (AID 2284011; active means hit-call score of the fitted dose curve at least 0.9, where 1 is the maximum; inactive means score below 0.9). In outline: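 Apoptosis in MCF-7 cells grown in DMEM with 10% fetal bovine serum was scored after a six hour exposure by high content imaging of caspase-3/7 activation (CellEvent Caspase 3/7 Green), with DMSO serving as negative control and baseline.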

Experiment [16] in a line: ATG_ERE_CIS: Attagene CIS-FACTORIAL HepG2 Assay for Estrogen Response Element (ERE) (AID 2282940; active means hit-call score of the fitted dose curve at least 0.9, where 1 is the maximum; inactive means score below 0.9). The settings on record: HepG2 ERE cis-reporter, Attagene RNA transcript; actives raise or lower the signal. The procedure, abridged: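 Human liver cells (HepG2) bearing transiently transfected, promoter-regulated reporter units were exposed 24 h. Reporter mRNA induction was detected by capillary electrophoresis of labelled RT-PCR products and fitted bidirectionally to DMSO.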

For experiment [17], the target named is human Retinoic Acid Receptor beta (RARb), RARB (gene 5915) (UniProt P10826). Description: ATG_RARb_TRANS: Attagene TRANS-FACTORIAL HepG2 Assay for human Retinoic Acid Receptor beta (AID 2283004). In outline:
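Fluorescent capillary-electrophoresis detection of GAL4-UAS reporter mRNA defines the endpoint, with induction over DMSO-treated wells scored as activity. Transiently transfected human hepatoma HepG2 cells expressing exogenous NR–Gal4 proteins are exposed to test chemicals for 24 h.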

Experiment [18] deals with Peroxisome proliferator-activated receptor gamma (Homo sapiens) (UniProt P37231). Description: OT_PPARg_PPARgSRC1_0480: Odyssey Thera (OT) 8-hour Protein-Complementation Assay for Peroxisome Proliferator-activated Receptor Gamma / SRC-1 Co-activator (AID 2283387).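 Further: nuclear to cytoplasmic split Venus YFP fluorescence ratio reporting PPARg SRC-1 interaction.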 The procedure, abridged:
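HEK293T transiently transfected with PPARg and SRC-1 fused to Venus YFP fragments, compounds 8 h at 37C. Fixed, Draq5-stained cells imaged; nuclear/cytoplasmic 488 nm fluorescence ratio over at least 350 cells per image; gain fitted versus DMSO.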

Experiment [19] in a line: ACEA_AR_antagonist_AUC_viability: ACEA Biosciences xCELLigence Real-Time Cell Analysis on Androgen Receptor Antagonism for Viability (AID 2283776).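 Further: area under impedance growth curve at 80 h after dosing as viability; hits lower the growth signal relative to DMSO meaning cytotoxicity.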 In outline: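 22Rv1 human prostate cancer cells were seeded on electrode plates, monitored overnight, then exposed to eight 1:4 dilutions from 100 uM final. Impedance-based growth kinetics at 80 h gave an AUC viability endpoint normalized to DMSO.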

Structures are written as SMILES. Results filed as inconclusive are left out. Activity calls are given as the source filed them. How the source made its calls, unless noted: active means hit-call score of the fitted dose curve at least 0.9, where 1 is the maximum; inconclusive means response in the unintended direction; inactive means score below 0.9.

Estrogen-related receptor gamma (Homo sapiens), sequence (P62508 whole entry, looked up, the tested form may be a part): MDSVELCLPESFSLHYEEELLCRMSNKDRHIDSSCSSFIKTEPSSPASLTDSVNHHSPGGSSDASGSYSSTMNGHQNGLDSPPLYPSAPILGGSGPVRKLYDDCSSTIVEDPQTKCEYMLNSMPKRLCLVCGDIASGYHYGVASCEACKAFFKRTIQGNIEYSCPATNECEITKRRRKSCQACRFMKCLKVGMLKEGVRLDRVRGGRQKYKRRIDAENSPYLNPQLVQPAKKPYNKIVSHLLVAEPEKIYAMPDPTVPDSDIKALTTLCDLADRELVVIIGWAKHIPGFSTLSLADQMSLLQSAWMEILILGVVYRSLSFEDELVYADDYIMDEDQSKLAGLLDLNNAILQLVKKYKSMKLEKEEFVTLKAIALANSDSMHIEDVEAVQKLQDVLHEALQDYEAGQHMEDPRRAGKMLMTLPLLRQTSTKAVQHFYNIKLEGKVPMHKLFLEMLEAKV
Retinoic acid receptor RXR-alpha (Homo sapiens), sequence (P19793 whole entry, looked up, the tested form may be a part): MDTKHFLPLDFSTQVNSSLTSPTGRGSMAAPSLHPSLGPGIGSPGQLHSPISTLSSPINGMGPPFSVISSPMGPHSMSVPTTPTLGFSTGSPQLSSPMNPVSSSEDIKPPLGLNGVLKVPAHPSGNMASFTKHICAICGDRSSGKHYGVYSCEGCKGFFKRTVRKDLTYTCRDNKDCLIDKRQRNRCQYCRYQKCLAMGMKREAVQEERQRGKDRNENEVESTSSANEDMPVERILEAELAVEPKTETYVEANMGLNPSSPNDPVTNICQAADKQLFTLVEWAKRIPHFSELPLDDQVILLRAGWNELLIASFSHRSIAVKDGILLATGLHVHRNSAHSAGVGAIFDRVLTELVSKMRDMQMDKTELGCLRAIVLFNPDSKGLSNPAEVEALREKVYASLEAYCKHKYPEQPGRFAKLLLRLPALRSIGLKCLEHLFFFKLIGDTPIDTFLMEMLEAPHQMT
human Retinoic Acid Receptor gamma (RARg), RARG (gene 5916), sequence (P13631 whole entry, looked up, the tested form may be a part): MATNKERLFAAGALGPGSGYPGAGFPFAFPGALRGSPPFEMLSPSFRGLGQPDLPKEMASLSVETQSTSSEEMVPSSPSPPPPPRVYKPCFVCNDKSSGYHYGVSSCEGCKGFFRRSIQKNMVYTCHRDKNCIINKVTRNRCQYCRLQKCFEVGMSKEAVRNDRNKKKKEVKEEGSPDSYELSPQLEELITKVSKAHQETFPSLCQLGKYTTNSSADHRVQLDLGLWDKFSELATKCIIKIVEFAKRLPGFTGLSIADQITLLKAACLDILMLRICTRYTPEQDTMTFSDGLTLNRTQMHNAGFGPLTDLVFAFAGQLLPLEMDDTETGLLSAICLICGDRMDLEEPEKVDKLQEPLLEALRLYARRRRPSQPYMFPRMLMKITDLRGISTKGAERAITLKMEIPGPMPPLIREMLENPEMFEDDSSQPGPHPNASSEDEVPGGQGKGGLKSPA
human Retinoic Acid Receptor beta (RARb), RARB (gene 5915), sequence (P10826 whole entry, looked up, the tested form may be a part): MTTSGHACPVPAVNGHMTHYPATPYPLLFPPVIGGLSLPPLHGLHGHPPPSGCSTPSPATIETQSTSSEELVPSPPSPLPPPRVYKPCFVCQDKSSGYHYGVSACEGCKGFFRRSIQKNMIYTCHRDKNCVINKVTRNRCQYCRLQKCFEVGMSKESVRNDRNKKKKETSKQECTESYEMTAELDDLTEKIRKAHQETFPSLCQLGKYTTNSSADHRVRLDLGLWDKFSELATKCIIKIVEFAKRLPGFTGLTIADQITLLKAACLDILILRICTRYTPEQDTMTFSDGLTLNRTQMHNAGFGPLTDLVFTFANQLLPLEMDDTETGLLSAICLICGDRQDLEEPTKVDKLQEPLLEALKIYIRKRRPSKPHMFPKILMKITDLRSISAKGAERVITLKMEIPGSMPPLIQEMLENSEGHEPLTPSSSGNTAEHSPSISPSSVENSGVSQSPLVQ
Peroxisome proliferator-activated receptor gamma (Homo sapiens), sequence (P37231 whole entry, looked up, the tested form may be a part): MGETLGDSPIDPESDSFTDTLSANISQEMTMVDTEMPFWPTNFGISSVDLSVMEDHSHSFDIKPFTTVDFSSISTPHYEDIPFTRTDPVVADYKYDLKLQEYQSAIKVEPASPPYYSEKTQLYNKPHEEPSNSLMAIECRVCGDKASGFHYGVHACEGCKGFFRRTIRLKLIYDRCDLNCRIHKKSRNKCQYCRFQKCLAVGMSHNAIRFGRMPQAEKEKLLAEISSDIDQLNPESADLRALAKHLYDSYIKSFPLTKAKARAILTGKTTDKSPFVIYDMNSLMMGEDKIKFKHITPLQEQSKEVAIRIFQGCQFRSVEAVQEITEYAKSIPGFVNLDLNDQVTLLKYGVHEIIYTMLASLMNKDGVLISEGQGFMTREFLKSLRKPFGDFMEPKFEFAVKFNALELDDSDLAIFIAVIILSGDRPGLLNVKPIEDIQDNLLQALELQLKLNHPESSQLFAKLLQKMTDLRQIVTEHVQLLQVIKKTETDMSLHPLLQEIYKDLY
Oxysterols receptor LXR-beta (Homo sapiens), sequence (P55055 whole entry, looked up, the tested form may be a part): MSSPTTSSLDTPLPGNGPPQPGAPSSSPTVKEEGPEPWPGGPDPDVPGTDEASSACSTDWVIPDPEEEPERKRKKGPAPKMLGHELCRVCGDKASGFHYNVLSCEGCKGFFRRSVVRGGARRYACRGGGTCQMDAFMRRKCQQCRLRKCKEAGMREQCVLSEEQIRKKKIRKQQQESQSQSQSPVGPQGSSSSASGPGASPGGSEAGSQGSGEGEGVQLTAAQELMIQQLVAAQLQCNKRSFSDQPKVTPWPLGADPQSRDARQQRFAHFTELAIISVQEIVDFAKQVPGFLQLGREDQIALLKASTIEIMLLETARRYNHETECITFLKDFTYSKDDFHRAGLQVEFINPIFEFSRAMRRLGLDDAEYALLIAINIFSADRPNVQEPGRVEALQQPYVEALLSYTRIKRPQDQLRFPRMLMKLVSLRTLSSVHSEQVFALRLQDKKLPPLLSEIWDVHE

On to `COC(=O)/C=C\C(=O)OC`, for which the outcome in [1], in experiment [2], in experiment [3], in experiment [4], in [5] and in [7] was inactive. For the same compound, the AC50 (as a rule, the concentration giving half of the maximal activity seen) in experiment [6] is 20 µM (active).

With `COC(=O)[C@]1(C)CCC[C@@]2(C)[C@H]1CC=C1C=C(C(C)C)CC[C@@H]12`, the result in experiment [8], in [9], in [10], in experiment [11] and in experiment [12] was inactive. In experiment [13], the AC50 is 0.333 µM (active).

For `O=C(C(=O)c1ccccc1)c1ccccc1`, the result in [1], in experiment [2], in experiment [3], in experiment [4], in experiment [5] and in [6] was inactive. The outcome in [7], in [14] and in [15] was inactive.

As for `CCC(C)NC(N)=O` (stereo not given), the outcome in experiment [16] was inactive.

In the case of `CC=CC(=O)O`, the call in [1], in experiment [2], in experiment [17] and in experiment [9] was inactive.

As to `CNC(=C[N+](=O)[O-])NCCSCc1csc(CN(C)C)n1`, the call in experiment [8], in experiment [14] and in [15] was inactive.

In the case of `C=CCOCC(CC)(CO)COCC=C`, the outcome in experiment [8] was inactive.

In the case of `Cc1ccccc1S(=O)(=O)O`, the compound was called inactive in experiment [10] and in [11].

As to `CCCCOC(=O)COc1ccc(Cl)cc1Cl`, the compound was called inactive in experiment [12], in [18], in experiment [13] and in experiment [19].

Turning to `OCCc1ccccn1`, in [8], the result was inactive.

Take `CCCCCCCCCC/C=C/C1CC(=O)OC1=O` (stereo not given): the outcome in experiment [3], in [4], in experiment [5], in [6] and in experiment [7] was inactive.

`CCO[Si](OCC)(OCC)c1ccccc1`: the outcome in experiment [1] was inactive.

Regarding `O=C1NC(=O)C2CC=CCC12` (stereo not given), the result in [9], in [10], in experiment [11], in [12], in [13] and in [19] was inactive.

`CCCCCC1CCCC(=O)O1` (stereo not given): the outcome in experiment [1], in [2], in experiment [17] and in experiment [9] was inactive.

`CC/C=C\CCCCCO`: in experiment [1], the result was inactive.

With `CCCCNC(N)=O`, the compound was called inactive in experiment [1] and in [8].

Regarding `O=[N+]([O-])c1ccccc1C(F)(F)F`, the outcome in experiment [16], in experiment [1], in experiment [2] and in experiment [9] was inactive.

With `c1cc[c]([Bi]([c]2ccccc2)[c]2ccccc2)cc1`, the concentration at half-maximal activity (AC50) in experiment [16] was 6.83 µM (active). For the same compound, the compound was called inactive in experiment [8].

In the case of `[O-][n+]1ccc(Cl)cc1`, in [17], the compound was called inactive.

Consider `c1ccc(CNc2ncnc3nc[nH]c23)cc1`, for which the result in [9], in experiment [10], in experiment [11], in [13], in experiment [19] and in experiment [14] was inactive. Also, in experiment [15], the outcome was inactive.

`CC(=O)OC(C)(C)Cc1ccccc1`: the compound was classed as inactive in [13] and in experiment [19].

Regarding `CCCCCC[C@@H](O)C/C=C\CCCCCCCC(=O)O`, the result in experiment [8], in experiment [10], in [11], in experiment [12], in experiment [18] and in experiment [13] was inactive. Also, the outcome in experiment [19], in [14] and in [15] was inactive.

As to `Clc1ccccn1`, the compound was called inactive in experiment [9], in experiment [14] and in experiment [15].

On to `O=S(=O)(O)c1cccc2ccccc12`, for which the result in experiment [1], in experiment [2], in [18], in experiment [13] and in [19] was inactive.

In the case of `CC/C=C/CCO`, the outcome in [2] was inactive.

As for `C=CCOC(=O)C(=C)C`, the compound was classed as inactive in [1], in [2] and in [9].

As for `Cc1cc2nc3c(=O)[nH]c(=O)nc-3n(C[C@H](O)[C@H](O)[C@H](O)CO)c2cc1C`, the AC50 is 11.8 µM (active) in experiment [10], 24.1 µM (active) in [11] and 11 µM (active) in [12]. Further, the compound was classed as inactive in experiment [19], in [14] and in [15].

On to `NCc1ccccc1`, for which the compound was classed as inactive in [1], in [2], in [8], in experiment [14] and in [15].

Values taken from PubChem BioAssay (EPA / NIEHS).
